Screens from PubChem BioAssay.
MBD2 DNA inh: inhibitors of MBD2 binding to methylated DNA, primary screen, biochemical, TR-FRET, DNA-binding domain, human. MBD2 binding to methylated oligonucleotide. inhibition, % at 4.4 µM. 0.31% of 370,000 active; in the data active = inhibition above about 13%
Target sequence (Q9UBB5 whole entry, looked up, the tested form may be a part): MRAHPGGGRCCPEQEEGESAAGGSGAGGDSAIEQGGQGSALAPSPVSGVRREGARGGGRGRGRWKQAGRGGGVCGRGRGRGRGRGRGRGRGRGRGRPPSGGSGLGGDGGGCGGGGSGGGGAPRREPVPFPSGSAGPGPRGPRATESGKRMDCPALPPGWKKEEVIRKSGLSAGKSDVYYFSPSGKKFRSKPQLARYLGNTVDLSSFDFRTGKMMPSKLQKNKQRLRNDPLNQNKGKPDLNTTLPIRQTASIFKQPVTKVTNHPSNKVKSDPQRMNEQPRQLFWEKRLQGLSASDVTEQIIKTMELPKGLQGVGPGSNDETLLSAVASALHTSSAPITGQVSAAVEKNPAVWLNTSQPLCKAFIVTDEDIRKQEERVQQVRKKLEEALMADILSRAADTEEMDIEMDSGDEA
LEDGF integ inh: blockers of LEDGF/p75-dependent integrase strand transfer – biochemical, TR-FRET, high throughput, primary screen; AID 743269, 2014; 0.64% of 370,000 active; TR-FRET IN-LEDGF/p75 DNA integration, Eu/Cy5; HIV-1 integrase (with human LEDGF/p75); inhibition, % at 3.7 µM;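 active = inhibition above the screen-wide mean plus 3 SD, cut at about 13% in these data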;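 also: signal is the Cy5 over europium emission ratio at 671 and 618 nm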
rCAG binder: binders of r(CAG) RNA repeats, primary screen, biochemical, fluorescence | r(CAG) RNA repeat, TO-PRO-1 dye displacement fluorescence | inhibition, % at 3 µM | 1.3% of 370,000 active | AID 651821, 2012;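 active = inhibition above the plate cutoff, the mean of all test compounds on that plate plus 3 SD, cut at about 35% in these data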;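 also: higher means more dye released from RNA so lower well fluorescence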
UHRF1 MBD2 ctr: UHRF1 methylated DNA binding inhibitors, primary screen, counter-screen for MBD2 inhibitor project, biochemical, TR-FRET, human UHRF1, single concentration. UHRF1 binding to methylated oligo. inhibition, % at 4.4 µM. 0.75% of 370,000 active. AID 687016, 2013; in the data active = inhibition above about 21%;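 also: UHRF1 SRA domain binding a hemimethylated CpG hairpin DNA probe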
PG9 Ab binder: binders of HIV-1 gp120 antibody PG9, primary screen, biochemical, TR-FRET; HIV-1 gp120 / PG9 antibody interaction; TR-FRET gp120-PG9 antibody binding; inhibition, % at 6.7 µM; 0.43% of 360,000 active; in the data active = inhibition above about 8.5%
DNMT1 inh: human DNMT1 methyltransferase inhibitors, primary screen, biochemical, molecular beacon, fluorescence, HinP1I cleavage, uHTS | inhibition (reported as % activation of signal), % at 10 µM | 0.83% of 360,000 active | AID 588458, 2011; in the data active = inhibition above about 50%
IN multimer act: HIV-1 IN multimer formation enhancers, counter-screen for LEDGF/p75 integration inhibitor project, biochemical, TR-FRET; shares compounds with LEDGF integ inh; TR-FRET HIV-1 integrase multimerization; activation, % at 7.7 µM; 17% of 2,000 active; in the data active = activation above about 8.9%
TRFRET interf: TR-FRET optical interference artefacts, confirmation, artefact control for LEDGF/p75-dependent integration inhibitor project, biochemical, HIV-1 IN multimerization | shares compounds with LEDGF integ inh | TR-FRET optical interference counterscreen | inhibition, % at 7.7 µM | 2,000 tested, under 10 active | AID 1053135, 2014;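 active = inhibition above the mean over all tested compounds plus 3 SD, which no compound reached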
IN-LEDGF confirm: inhibitors of HIV-1 IN-LEDGF/p75 DNA integration, confirmation, biochemical, TR-FRET. inhibition, % at 3.7 µM. shares compounds with LEDGF integ inh. TR-FRET LEDGF/p75-dependent HIV-1 integration. AID 1053136, 2014. 36% of 2,000 active; in the data active = inhibition above about 14%
Large screens that a line does not name were inactive (follow-up assays come after a bar, where shown). Shown are actives, neighbours in structure and some others; about 3.5% of the full set was active somewhere.

CC(=O)c1ccc(N2CCN(C(=O)c3cccc(Oc4ccccc4)c3)CC2)cc1	none
O=C1C2C3C=CC(CC3)C2C(=O)N1c1ccc(F)cc1 (configuration not stated)	none
COc1ccc(-c2csc(NC(=O)c3cccs3)c2C(=O)O)cc1OC	LEDGF integ inh 18 | IN multimer act inactive | TRFRET interf inactive | IN-LEDGF confirm inactive
CC(=O)c1c(C)[nH]c(C(=O)OCC(=O)Nc2cccnc2Cl)c1C	LEDGF integ inh 24 | IN multimer act inactive | TRFRET interf inactive | IN-LEDGF confirm inactive
O=C1C=C(O)c2[nH]c(=O)ccc2C1=O	LEDGF integ inh 26 | IN multimer act 30 | TRFRET interf inactive | IN-LEDGF confirm 51
O=[N+]([O-])c1cccc(C2=Nn3c(nnc3-c3ccccc3)SC2)c1	none (no result: PG9 Ab binder, DNMT1 inh)
COc1ccc(S(=O)(=O)N2CCCC2CNC(=O)C(=O)Nc2ccc(C)cc2)cc1 (configuration not stated)	none
COc1ccccc1-n1c(=O)c(C#N)c(-c2ccc([N+](=O)[O-])cc2)c2cc(C(=O)c3cc(F)ccc3O)cnc21	none
CC1NC(=O)NC1CCCCCC(=O)Nc1ccc(F)c(Cl)c1 (configuration not stated)	LEDGF integ inh 74.1 | IN multimer act inactive | TRFRET interf inactive | IN-LEDGF confirm 91.6
CC(=NNC1=NCCN1)c1cnn(C2=NCCN2)c1C	LEDGF integ inh 18 | IN multimer act inactive | TRFRET interf inactive | IN-LEDGF confirm inactive
Cc1cccc(C)c1-c1ccc(CN2C(CC(C)C)C(=O)N(Cc3cn(CCO)nn3)CCS2(=O)=O)cc1 (configuration not stated)	none
COc1ccc(CC(=O)OCc2cc3ccccc3[nH]c2=O)cc1	none
CCCCC(=Nc1ccc(N)cc1)C1=C(O)C(C(=O)OC)C(C)(C)CC1=O (configuration not stated)	LEDGF integ inh 46 | IN multimer act 19 | TRFRET interf inactive | IN-LEDGF confirm inactive
Cn1ccnc1SCC(=O)c1cc2ccccc2o1	LEDGF integ inh 25 | IN multimer act inactive | TRFRET interf inactive | IN-LEDGF confirm inactive
CC(=O)N1CCN(c2ccc(NCc3cccs3)cc2)CC1	LEDGF integ inh 22 | IN multimer act inactive | TRFRET interf inactive | IN-LEDGF confirm inactive
O=C1C=C(Nc2ccccc2O)c2ccccc2C1=O	LEDGF integ inh 28 | IN multimer act 19 | TRFRET interf inactive | IN-LEDGF confirm 37
CN(C)CCCNc1cc(O)c2ncccc2c1	LEDGF integ inh 30 | IN multimer act inactive | TRFRET interf inactive | IN-LEDGF confirm 40
CC(=O)N1CCN(c2ccc(NCc3ccc(-c4ccc(Br)cc4)o3)cc2)CC1	LEDGF integ inh 19 | IN multimer act inactive | TRFRET interf inactive | IN-LEDGF confirm inactive
CCC1CCc2sc(C(=O)O)cc2C1 (configuration not stated)	none
COc1ccc(OC)c(/C=N/NC(=O)c2cccc3ccccc23)c1	none
Cc1c(C)c2ccc(OCC(=O)N[C@@H](Cc3ccccc3)C(=O)O)cc2oc1=O	none
CCOc1cccc(-c2c(C(=O)N/N=C/c3ccc(C)o3)nnn2-c2nonc2N)c1	none
Cc1oc(CC(C)C)cc1C(=O)Nc1ccc(C(=O)O)cc1	LEDGF integ inh 16 | IN multimer act inactive | TRFRET interf inactive | IN-LEDGF confirm inactive
CCN(Cc1ccccc1)c1cc2c(c3c1ccn3C)C1CCC2O1 (configuration not stated)	LEDGF integ inh 13.4 | IN multimer act inactive | TRFRET interf inactive | IN-LEDGF confirm inactive
O=C(NC1CC1)c1sc2cc(F)ccc2c1Cl	LEDGF integ inh 20.8 | IN multimer act inactive | TRFRET interf inactive | IN-LEDGF confirm inactive
CCOC(=O)N1CCC(NC(=O)c2cc(C(=O)NCc3cccc(Cl)c3)ccc2CO)CC1	none
O=C(NCC1CCCO1)c1c(O)c2ccccc2[nH]c1=O (configuration not stated)	none
c1ccc2c(c1)N=C(N1CCN(Cc3ccc4c(c3)OCO4)CC1)c1ccccc1S2	none (no result: PG9 Ab binder, DNMT1 inh)
CC(=O)c1c(C)nc2ccc(Br)cc2c1-c1ccccc1	none
CC(C)C1NC2(C(=O)c3ccccc3C2=O)C2C(=O)N(c3ccc(F)cc3)C(=O)C12 (configuration not stated)	LEDGF integ inh 39 | IN multimer act inactive | TRFRET interf inactive | IN-LEDGF confirm inactive
COc1ccccc1NC(=O)/C(C#N)=C/C=C/c1ccco1	LEDGF integ inh 25 | IN multimer act inactive | TRFRET interf inactive | IN-LEDGF confirm inactive
CC1(C)OC(=O)C(=Cc2ccc(-c3ccc(Cl)c(C(=O)O)c3)o2)C(=O)O1	LEDGF integ inh 15, UHRF1 MBD2 ctr 35, DNMT1 inh 52 | IN multimer act 15 | TRFRET interf inactive | IN-LEDGF confirm 20
CC(C)C[C@@H](CN1CCC[C@H]1CN1C(=O)C(=O)NC[C@@H]1Cc1ccc(O)cc1)N1C[C@H](Cc2ccc(O)cc2)N(CCc2ccccc2)C(=O)C1=O	LEDGF integ inh 73 (no result: DNMT1 inh) | IN multimer act inactive | TRFRET interf inactive | IN-LEDGF confirm inactive
CCOC(=O)CC[C@@H]1CC[C@]2(CCCN(C(=O)C3CCCC3)C2)O1	none (no result: PG9 Ab binder, DNMT1 inh)
O=C1NC(Cc2ccc(O)cc2)c2nc3ccccc3c(=O)n2-c2ccccc21 (configuration not stated)	none (no result: DNMT1 inh)
COC(=O)c1sccc1N/C=C(\C#N)S(=O)(=O)C(C)(C)C	LEDGF integ inh 79 | IN multimer act inactive | TRFRET interf inactive | IN-LEDGF confirm inactive
CC(=O)N1CCN(c2ccc(NCc3ccc(C)s3)cc2)CC1	LEDGF integ inh 15 | IN multimer act inactive | TRFRET interf inactive | IN-LEDGF confirm inactive
FC(F)(F)c1cccc(CNC2CCN(Cc3ccccc3)CC2)c1	none
